# According to PubChem BioAssay:
# Activity calls are given as the source filed them. Unless noted, the rule behind the calls is not given here.
# Assays:
# [1] = A549 cell viability effects, profiling panel, calcein-AM fluorescence, 48 h, basal (AID 1162); settings: higher = more signal; note: test concentration not given here
# [2] = adipocyte viability effects, profiling panel, cell-based, 3T3-L1 adipocytes, calcein-AM fluorescence, 48 h, basal (AID 1163); settings: 3T3-L1 adipocytes viability, higher = more signal; note: test concentration not given here
# [3] = HepG2 cell viability effects, profiling panel, calcein-AM fluorescence, 48 h, basal (AID 1164); settings: higher = more signal; note: test concentration not given here
# [4] = MM1S cell viability effects, profiling panel, calcein-AM fluorescence, 48 h, basal (AID 1165); settings: higher = more signal;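 note: viability of MM1S multiple myeloma cells under basal unstimulated conditions; test concentration not given here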
# [5] = basal RPMI8226 viability, no added stimulus, profiling panel, cell-based, calcein-AM fluorescence, 48 h, PK04 Diversity Set (AID 1166); settings: RPMI8226 myeloma viability, higher = more signal;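 note: cells grown under basal conditions without added stimulus; test concentration not given here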
# [6] = basal HepG2 mitochondrial membrane potential changes, profiling panel, cell-based, JC-1 fluorescence, 24 h, 100 nL compound (AID 1167); settings: higher = more signal; note: test concentration not given here
# [7] = basal 3T3-L1 adipocyte mitochondrial potential changes, profiling panel, cell-based, JC-1 fluorescence, 3T3-L1 adipocytes, 24 h, 100 nL compound (AID 1168); settings: JC-1 mitochondrial fluorescence, higher = more signal, called active from +8 up or from −8 down; note: test concentration not given here
# [8] = basal RPMI8226 mitochondrial membrane potential changes, profiling panel, cell-based, JC-1 fluorescence, 24 h, 100 nL compound (AID 1169); settings: RPMI8226 myeloma, JC-1 mitochondrial potential fluorescence, higher = more signal; note: test concentration not given here
# [9] = basal MM1S mitochondrial membrane potential changes, profiling panel, cell-based, JC-1 fluorescence, 24 h, 100 nL compound (AID 1170); settings: higher = more signal; note: test concentration not given here
# [10] = A549 lung cancer cell viability effects, profiling panel, resazurin fluorescence, 24 h, PK04 Diversity Set (AID 1171); settings: higher = more signal, called active from +8 up or from −8 down; note: test concentration not given here
# [11] = HepG2 liver cancer cell viability effects, profiling panel, resazurin fluorescence, 24 h, PK04 Diversity Set (AID 1172); settings: higher = more signal; note: test concentration not given here
# [12] = basal S. cerevisiae growth modulation, no modifier, primary screen, OD600, strain BY4716, 24 h, basal condition (AID 1173); settings: OD600, 24 h, higher = more signal, called active from +8 up or from −8 down
# [13] = MM1S myeloma cell viability, profiling panel, resazurin fluorescence, basal, 24 h, PK04 Diversity Set (AID 1174); settings: higher = more signal, called active from +8 up or from −8 down;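 note: MM1S multiple myeloma cell line; test concentration not given here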
# [14] = molecular target: Dihydroorotate dehydrogenase (quinone), mitochondrial (Plasmodium falciparum (isolate 3D7)) (UniProt Q08210); assay: PfDHODH enzyme inhibitors, primary screen, biochemical, C-terminal His tag, absorbance 600 nm (AID 1175); settings: DCIP absorbance 600 nm, higher = more signal, called active from +8 up or from −8 down;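 note: recombinant parasite enzyme with a five histidine tag at its C terminus; test concentration not given here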
# Dihydroorotate dehydrogenase (quinone), mitochondrial (Plasmodium falciparum (isolate 3D7)), sequence (Q08210 whole entry, looked up): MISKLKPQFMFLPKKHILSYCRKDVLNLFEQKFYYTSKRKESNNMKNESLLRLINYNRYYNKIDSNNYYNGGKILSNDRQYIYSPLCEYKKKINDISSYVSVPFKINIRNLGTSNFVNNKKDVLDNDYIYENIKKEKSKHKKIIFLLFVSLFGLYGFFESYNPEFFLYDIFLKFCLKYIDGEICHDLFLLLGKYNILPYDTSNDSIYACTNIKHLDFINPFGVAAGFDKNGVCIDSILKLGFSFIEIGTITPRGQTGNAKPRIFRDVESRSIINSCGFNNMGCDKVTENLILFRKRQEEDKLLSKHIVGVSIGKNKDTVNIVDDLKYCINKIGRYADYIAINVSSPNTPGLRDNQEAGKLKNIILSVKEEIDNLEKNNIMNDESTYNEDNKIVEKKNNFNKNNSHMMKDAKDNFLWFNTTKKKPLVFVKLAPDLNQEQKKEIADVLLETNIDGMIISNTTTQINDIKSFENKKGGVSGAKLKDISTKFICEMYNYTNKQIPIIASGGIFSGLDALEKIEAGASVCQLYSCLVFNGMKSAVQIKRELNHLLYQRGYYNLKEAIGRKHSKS
# [15] = P. aeruginosa biofilm formation inhibitors, primary screen, strain PAO1, LB-PBS medium, absorbance 600 nm (AID 1176); note: test concentration not given here; settings: P. aeruginosa PAO1 growth/biofilm, A600, 12 h; higher = more signal
# [16] = S. cerevisiae RM11-1a growth modifiers, primary screen, strain RM11-1a, OD600, basal, 24 h (AID 1177); settings: OD600, 24 h, higher = more signal, called active from +8 up or from −8 down;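 note: cultures grown under basal conditions with no added stressor; test concentration not given here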
# [17] = E. coli acrAB mutant growth effects, primary screen, E. coli filamentation inducers, strain DRC39, OD650, 24 h (AID 1178); settings: higher = more signal, called active from +8 up or from −8 down;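 note: growth measured as culture turbidity by optical density at 650 nm; test concentration not given here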
# [18] = E. coli acrAB mutant growth effects, primary screen, E. coli filamentation inducers, strain DRC39, OD650, 48 h (AID 1179);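 note: screen aims at cell division blockers that make cells filament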; settings: E. coli DRC39 delta-acrAB growth, higher = more signal, called active from +8 up or from −8 down
# [19] = RPMI8226 myeloma cell viability, profiling panel, resazurin fluorescence, basal, 24 h, PK04 Diversity Set (AID 1180); settings: higher = more signal;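 note: RPMI8826 multiple myeloma cell line at 5000 cells per well; test concentration not given here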
# [20] = molecular target: E3 ubiquitin-protein ligase XIAP (Homo sapiens) (UniProt P98170); assay: XIAP binders, primary screen, biophysical, small-molecule microarray, fluorescence 635 nm (AID 1181); settings: small-molecule microarray binding, higher = more signal;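 note: score merges 667 nm emission and signal to noise over triplicate slides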
# E3 ubiquitin-protein ligase XIAP (Homo sapiens), sequence (P98170 whole entry, looked up): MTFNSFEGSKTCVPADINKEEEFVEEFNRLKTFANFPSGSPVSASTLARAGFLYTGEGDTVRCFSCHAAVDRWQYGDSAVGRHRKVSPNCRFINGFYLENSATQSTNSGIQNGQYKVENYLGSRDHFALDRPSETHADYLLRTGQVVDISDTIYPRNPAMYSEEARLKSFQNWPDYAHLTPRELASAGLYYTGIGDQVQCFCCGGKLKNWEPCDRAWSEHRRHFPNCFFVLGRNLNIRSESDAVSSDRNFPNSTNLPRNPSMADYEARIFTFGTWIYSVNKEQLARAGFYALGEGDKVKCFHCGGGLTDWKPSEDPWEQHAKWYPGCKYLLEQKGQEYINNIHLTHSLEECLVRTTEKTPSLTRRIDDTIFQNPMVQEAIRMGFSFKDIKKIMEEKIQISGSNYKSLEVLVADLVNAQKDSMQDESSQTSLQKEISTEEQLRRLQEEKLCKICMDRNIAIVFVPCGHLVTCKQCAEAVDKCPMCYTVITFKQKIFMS
smiles,measurement,setting,value
COCCOC(=O)N1C(=O)[C@@]2(c3cc(C#CCCO)ccc31)[C@H](C(=O)NC[C@H](O)c1ccccc1)[C@H]1C(=O)O[C@H](c3ccccc3)[C@H](c3ccccc3)N1[C@@H]2c1ccccc1OCCO,z-score,[1],1.27
same,z-score,[2],0.904
same,z-score,[3],1.21
same,z-score,[4],-1.96
same,z-score,[5],-3.05
same,z-score,[6],-1.36
same,z-score,[7],0.833 (inactive)
same,z-score,[8],-0.844
same,z-score,[9],-0.424
same,z-score,[10],0.715 (inactive)
same,z-score,[11],0.446
same,z-score,[12],0.446 (inactive)
same,z-score,[13],0.0837 (inactive)
same,composite z-score,[14],0.246 (inactive)
same,z-score,[15],1.12 (inactive)
same,z-score,[16],1.88 (inactive)
same,z-score,[17],0.136 (inactive)
same,z-score,[18],0.259 (inactive)
same,z-score,[19],-0.135
same,composite z-score,[20],0.0593
O=C1O[C@H](c2ccccc2)[C@H](c2ccccc2)N2[C@H]1[C@@H](C(=O)N1CCN(c3ncccn3)CC1)[C@]1(C(=O)Nc3ccc(C#CCCO)cc31)[C@H]2c1ccccc1OCCO,z-score,[1],1.09
same,z-score,[2],0.569
same,z-score,[3],0.313
same,z-score,[4],-0.445
same,z-score,[5],-2.95
same,z-score,[6],0.308
same,z-score,[7],0.488 (inactive)
same,z-score,[8],-0.794
same,z-score,[9],-0.0117
same,z-score,[10],1.92 (inactive)
same,z-score,[11],-0.141
same,z-score,[12],0.687 (inactive)
same,z-score,[13],-0.31 (inactive)
same,composite z-score,[14],-0.49 (inactive)
same,z-score,[15],1.34 (inactive)
same,z-score,[16],1.91 (inactive)
same,z-score,[17],0.156 (inactive)
same,z-score,[18],0.614 (inactive)
same,z-score,[19],-1.36
same,composite z-score,[20],-0.16
COCCOC(=O)N1C(=O)[C@@]2(c3cc(C#CCNC(N)=O)ccc31)[C@H](c1ccc(OCCO)cc1)N1[C@H](c3ccccc3)[C@H](c3ccccc3)OC(=O)[C@H]1[C@@H]2C(=O)N1CCN(c2ncccn2)CC1,z-score,[1],-0.142
same,z-score,[2],0.169
same,z-score,[3],-0.123
same,z-score,[4],-0.216
same,z-score,[5],0.191
same,z-score,[6],-1.76
same,z-score,[7],1 (inactive)
same,z-score,[8],0.118
same,z-score,[9],-0.572
same,z-score,[10],1.28 (inactive)
same,z-score,[11],0.26
same,z-score,[12],1.51 (inactive)
same,z-score,[13],-0.0528 (inactive)
same,composite z-score,[14],-0.239 (inactive)
same,z-score,[15],2.5 (inactive)
same,z-score,[16],2.05 (inactive)
same,z-score,[17],-0.157 (inactive)
same,z-score,[18],-0.327 (inactive)
same,z-score,[19],0.0246
same,composite z-score,[20],0.1
CN(C)C(=O)[C@@]1(Cc2ccccc2N=[N+]=[N-])N=C(c2ccc(OCCCO)cc2)O[C@H]1c1ccccc1N=[N+]=[N-],z-score,[1],-0.0639
same,z-score,[2],1.45
same,z-score,[3],-1.38
same,z-score,[4],-3.16
same,z-score,[5],-4.47
same,z-score,[6],1.45
same,z-score,[7],0.918 (inactive)
same,z-score,[8],-1.26
same,z-score,[9],-1.03
same,z-score,[10],-0.406 (inactive)
same,z-score,[11],-0.663
same,z-score,[12],0.582 (inactive)
same,z-score,[13],-1.8 (inactive)
same,composite z-score,[14],1.32 (inactive)
same,z-score,[15],-0.73 (inactive)
same,z-score,[16],2.9 (inactive)
same,z-score,[17],0.732 (inactive)
same,z-score,[18],-0.421 (inactive)
same,z-score,[19],-2.2
same,composite z-score,[20],1.98
C[N+](C)(C)CCCCNC(=O)[C@H]1C[C@H]2C(=O)NCC(=O)N2[C@H]1c1ccc(O)cc1,z-score,[1],-0.143
same,z-score,[2],-0.811
same,z-score,[3],0.658
same,z-score,[4],0.519
same,z-score,[5],0.124
same,z-score,[6],0.227
same,z-score,[7],-0.12 (inactive)
same,z-score,[8],-0.797
same,z-score,[9],-0.988
same,z-score,[10],-1.02 (inactive)
same,z-score,[11],-0.103
same,z-score,[12],0.105 (inactive)
same,z-score,[13],-0.511 (inactive)
same,composite z-score,[14],-29.2 (active)
same,z-score,[15],0.28 (inactive)
same,z-score,[16],-0.279 (inactive)
same,z-score,[17],0.703 (inactive)
same,z-score,[18],1.35 (inactive)
same,z-score,[19],-0.253
same,composite z-score,[20],-0.17
COC(=O)[C@]1(Cc2ccccc2CN=[N+]=[N-])N=C(c2ccc(OCCCO)cc2)O[C@@H]1c1ccccc1CN=[N+]=[N-],z-score,[1],-3.46
same,z-score,[2],0.766
same,z-score,[3],-4.79
same,z-score,[4],-3.67
same,z-score,[5],-4.08
same,z-score,[6],0.344
same,z-score,[7],0.24 (inactive)
same,z-score,[8],-1.07
same,z-score,[9],-2.47
same,z-score,[10],-3.05 (inactive)
same,z-score,[11],-1.27
same,z-score,[12],0.803 (inactive)
same,z-score,[13],-3.36 (inactive)
same,composite z-score,[14],1.36 (inactive)
same,z-score,[15],3.93 (inactive)
same,z-score,[16],2.92 (inactive)
same,z-score,[17],2.1 (inactive)
same,z-score,[18],1.6 (inactive)
same,z-score,[19],-4.23
same,composite z-score,[20],-0.0025
C=C[C@@H](O)[C@H]1CC(c2ccccc2)=NO1,z-score,[1],0.721
same,z-score,[2],-3.92
same,z-score,[3],-0.34
same,z-score,[4],0.626
same,z-score,[5],0.353
same,z-score,[6],0.0313
same,z-score,[7],-0.809 (inactive)
same,z-score,[8],0.434
same,z-score,[9],-0.819
same,z-score,[10],0.558 (inactive)
same,z-score,[11],0.0502
same,z-score,[12],-2.38 (inactive)
same,z-score,[13],0.325 (inactive)
same,composite z-score,[14],-0.344 (inactive)
same,z-score,[15],-0.496 (inactive)
same,z-score,[16],-0.2 (inactive)
same,z-score,[17],-0.105 (inactive)
same,z-score,[18],0.194 (inactive)
same,z-score,[19],1.08
same,composite z-score,[20],-0.0473
CC(C)[Si](C#C[Si](C(C)C)(C(C)C)C(C)C)(O[C@H](C)c1cn(Cc2cccc(Cl)c2)nn1)C(C)C,z-score,[1],1.85
same,z-score,[2],-0.667
same,z-score,[3],1.12
same,z-score,[4],0.673
same,z-score,[5],0.133
same,z-score,[6],1.37
same,z-score,[7],0.159 (inactive)
same,z-score,[8],-0.0288
same,z-score,[9],0.238
same,z-score,[10],1.15 (inactive)
same,z-score,[11],0.205
same,z-score,[12],0.916 (inactive)
same,z-score,[13],1.77 (inactive)
same,composite z-score,[14],0.621 (inactive)
same,z-score,[15],0.444 (inactive)
same,z-score,[16],0.0575 (inactive)
same,z-score,[17],2.07 (inactive)
same,z-score,[18],1.52 (inactive)
same,z-score,[19],1.68
same,composite z-score,[20],-0.205
O=C(CS)NCCCCCNC(=O)[C@@H]1C[C@@H]2C(=O)N3CCC[C@H]3C(=O)N2[C@@H]1c1ccc(O)cc1,z-score,[1],0.644
same,z-score,[2],-0.239
same,z-score,[3],0.413
same,z-score,[4],-0.96
same,z-score,[5],0.125
same,z-score,[6],-0.264
same,z-score,[7],-0.155 (inactive)
same,z-score,[8],-0.282
same,z-score,[9],0.684
same,z-score,[10],-0.284 (inactive)
same,z-score,[11],-0.196
same,z-score,[12],-0.419 (inactive)
same,z-score,[13],-0.0752 (inactive)
same,composite z-score,[14],0.252 (inactive)
same,z-score,[15],-0.102 (inactive)
same,z-score,[16],0.132 (inactive)
same,z-score,[17],-0.651 (inactive)
same,z-score,[18],-0.265 (inactive)
same,z-score,[19],-0.0255
same,composite z-score,[20],-0.127
COc1ccc(C#Cc2ccc3c(c2)[C@]2(C(=O)N3)[C@H](C(=O)O)[C@H]3C(=O)O[C@H](c4ccccc4)[C@H](c4ccccc4)N3[C@@H]2c2ccc(OCCO)cc2)cc1,z-score,[1],0.614
same,z-score,[2],0.971
same,z-score,[3],1.27
same,z-score,[4],-2.45
same,z-score,[5],-4.03
same,z-score,[6],-4.14
same,z-score,[7],-4.58 (inactive)
same,z-score,[8],-1.23
same,z-score,[9],-1.27
same,z-score,[10],0.982 (inactive)
same,z-score,[11],-0.182
same,z-score,[12],0.773 (inactive)
same,z-score,[13],0.586 (inactive)
same,composite z-score,[14],-15.6 (active)
same,z-score,[15],3.6 (inactive)
same,z-score,[16],2.51 (inactive)
same,z-score,[17],0.851 (inactive)
same,z-score,[18],0.377 (inactive)
same,z-score,[19],0.431
same,composite z-score,[20],0.0811
